AT treatment: candidate therapy for ataxia-telangiectasia. F2112 A-T fibroblasts, KAP-1 phosphorylation AlphaLISA; neocarzinostatin DNA damage 30 min before lysis. Potency, µM (series often up to 57.5 µM), inactives show at the top dose activation, usual class: activators. 0.19% of 320,000 active. AID 485349; active means well fitted activation curve with a large enough effect; inconclusive means small, poorly fitted or top-dose-only effect; inactive means no such curve, though single readings can be large or run the other way; further: potency means the concentration at half of the fitted maximal effect; % of control where 0% means no effect; nearly all actives have a fitted effect of over 45% in size
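ATM-like activity read as KAP-1 phosphorylation via AlphaLISA donor/acceptor antibody pairs after lysis and 6 hr at 25C. Cells were ATM-null patient fibroblasts (F2112, hTERT), dosed 60 min, then exposed to the DSB inducer NCS for 30 min.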
TRPV1 ag: human TRPV1 agonism. AID 540275. activation, % at 8.33 µM. 0.19% of 320,000 active. TRPV1-expressing cells, Fluo-8 calcium influx, agonist mode; in the data active means activation above about 80%; inconclusive means between about 30% and that limit; further: 0% is about no effect
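Cells expressing TRPV1 were dye-loaded with Fluo-8 and read kinetically: 10 s baseline, 3 min after compound (agonist portion), then 2 min after EC20 capsaicin (allosteric enhancer portion). Calcium-bound dye fluorescence at 480/520 nm.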
TRPV1 PAM: potentiators of human vanilloid receptor 1 (TRPV1). AID 540277. Q8NER1. TRPV1-expressing cells, Fluo-8 calcium influx, capsaicin EC20 potentiation. 0.02% of 320,000 active. potentiation, % at 8.33 µM; in the data active means potentiation above about 80%; inconclusive means between about 30% and that limit; further: 0% is about no effect
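Cells expressing TRPV1 were dye-loaded with Fluo-8 and read kinetically: 10 s baseline, 3 min after compound (agonist portion), then 2 min after EC20 capsaicin (allosteric enhancer portion). Calcium-bound dye fluorescence at 480/520 nm.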
TRPML1 ag: human mucolipin-1 channel agonism. activation, % (test concentration not listed). 0.12% of 410,000 active. Q9GZU1. TRPML1-expressing cells, Ca2+ dye fluorescence, FDSS. AID 624414; in the data active means activation above about 50%; inconclusive means mostly about 30% to 49%; further: 0% is about no effect
Target sequence (Q9GZU1 whole entry, looked up): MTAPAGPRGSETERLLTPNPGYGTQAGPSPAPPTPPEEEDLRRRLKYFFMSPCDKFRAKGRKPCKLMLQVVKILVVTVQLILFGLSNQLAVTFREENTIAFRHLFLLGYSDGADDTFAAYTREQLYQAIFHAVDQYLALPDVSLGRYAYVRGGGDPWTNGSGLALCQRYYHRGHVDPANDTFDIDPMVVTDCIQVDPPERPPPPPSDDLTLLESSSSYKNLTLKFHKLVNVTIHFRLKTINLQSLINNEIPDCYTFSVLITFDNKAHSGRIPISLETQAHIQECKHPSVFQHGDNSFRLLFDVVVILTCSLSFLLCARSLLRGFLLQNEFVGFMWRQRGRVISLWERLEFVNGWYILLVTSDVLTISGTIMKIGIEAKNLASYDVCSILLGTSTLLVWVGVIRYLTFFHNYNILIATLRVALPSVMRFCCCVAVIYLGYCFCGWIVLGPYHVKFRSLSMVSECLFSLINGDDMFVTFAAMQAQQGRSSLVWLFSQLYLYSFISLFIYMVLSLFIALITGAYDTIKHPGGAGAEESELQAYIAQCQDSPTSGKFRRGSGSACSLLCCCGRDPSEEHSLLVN
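Cells: TRPML1-DL, 1X Tet inducer, ~16 h at 37 degrees C/5% CO2. Dye: ABD Ca8 no-wash + quencher, 45-90 min RT. Read: 10 s baseline, compound add, 110 s agonist phase; 54-4 EC80 (4uM final), 110 s antagonist phase.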
TRPML1 inh: human mucolipin-1 channel inhibition; TRPML1-inducible cells, Ca2+ dye fluorescence, FDSS; active compounds read low; inhibition of EC80 agonist-evoked calcium signal; 0.02% of 390,000 active; activity change, negative = inhibition, % (test concentration not listed); Q9GZU1; in the data active means activity change below about -50%; inconclusive means between about -30% and that limit;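 further: stimulus is agonist 54-4 at its EC80 concentration; on the % scale 0 is the no-effect control and ±100 the full control effect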
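Tet-induced TRPML1-DL cells loaded with Ca8 no-wash calcium dye were read kinetically on FDSS. Compound addition was followed by EC80 agonist 54-4 (4 uM final); inhibition was read over 110 s.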
* = called active by the depositor; ? = inconclusive; / = no result shown. The list is not random: actives were taken first. Their share in the collection is about 0.41%.

SMILES	AT treatment	TRPV1 ag	TRPV1 PAM	TRPML1 ag	TRPML1 inh
COc1ccccc1N(C)C	/	/	/	-0.3	/
Cc1ccc(-c2cc(C(=O)N3CCCC3)c3ccccc3n2)s1	20µM*	6.2	0.5	-0.2	0.3
CC(C)CN(CC(C)C)C(=O)c1cc2c(=O)n3ccccc3nc2s1	12.6µM*	?	-1.7	-1.1	12.2
CC(OC(=O)c1ccccc1OCC(=O)Nc1ccc(Br)cc1)C(=O)NC1CCCC1 (centres undefined)	/	/	/	-0.2	/
Cc1cccc(N2CCN(C(=O)N3CCOCC3)CC2)c1C	5.0%	9.4	-6.8	-0.4	-0.7
Cc1nc2n(c(=O)c1CCN1CCC(c3noc4cc(F)ccc34)CC1)CCC[C@@H]2O	/	/	/	-0.6	/
O=C(C[n+]1cccc2cccc(O)c21)c1ccc(Cl)cc1	/	/	/	7.4	/
C/C(=N\NC(=O)CCCC(=O)O)c1c(-c2ccccc2)c2cc(Cl)ccc2[nH]c1=O	3.55µM*	10.9	-18.5	0.0	-6.4
CCN1C(=O)[C@H]2[C@@H](c3ccc(-c4ccc(Cl)c(Cl)c4)cc3)N[C@@](CC(C)C)(C(=O)OC)[C@H]2C1=O	35.5µM*	7.1	-15.2	0.4	17.6
COc1ccc(C(=O)c2sc3nc(C)cc(-c4cccs4)c3c2N)cc1	6.3%	0.8	5.3	?	1.3
CCCCOC(=O)Nc1ccc(C(C)C)cc1	4.8%	81.4*	-0.5	10.6	-21.4
O=S(=O)(NCC1(N2CCOCC2)CCCCC1)c1ccccc1Cl	-5.7%	25.4	-18.6	0.0	-4.6
Cc1cc(C)c2nc(-c3ccccn3)cc(C(=O)NCc3cc(C)n(C)n3)c2c1	0.1%	87.5*	-16.5	-0.2	7.0
Cc1n[nH]c(C)c1N1C(=O)c2cccc3c(N4CCCCCC4)ccc(c23)C1=O	11.4%	?	-8.9	61.1*	-8.1
O=S(=O)(NCC1(N2CCOCC2)CCCCC1)c1ccc(Cl)cc1C(F)(F)F	0.9%	15.1	-13.8	80.8*	-11.7
Cc1ccc(-c2nc3cnccn3c2Nc2c(C)cccc2C)o1	15.8µM*	/	/	2.6	15.3
O=C(Nc1ccc(Cl)cc1Cl)[C@@H]1CC=C[C@@H]2CCN(Cc3ccccc3)C(=O)[C@@H]21	/	/	/	-0.6	/
COc1ccc(Cl)cc1NC(=O)CN(C)C(=O)c1ccc(N2CCCCC2)c([N+](=O)[O-])c1	-7.4%	2.1	-6.6	61.4*	-14.0
COc1cc(NC(C)=O)c2ncccc2c1NC(C)=O	35.5µM*	-4.6	23.0	2.4	-11.4
COC(=O)N1C(=O)[C@@](Cc2ccccc2)(c2ccccc2)N1C(=O)OC	?	3.0	?	-0.7	10.5
CCOC(=O)N1CCN(C(=O)c2cc3c(s2)-c2c(C)cccc2OC3)CC1	10.8%	?	-3.6	3.1	22.8
Cc1ccc(C(=O)N2CCC3(CC2)Oc2ccc(F)cc2C(=O)C32CC(c3cccnc3)=NO2)s1 (centres undefined)	39.8µM*	?	-6.8	-0.1	4.9
CC1=CC(C)(C)N(C(=O)CN2C(=O)c3ccccc3C2=O)c2ccccc21	2.2%	25.2	-17.1	95.7*	-4.4
COc1ccccc1Cc1c(-c2ccc(C#N)cc2)nc2c(Cl)cc(C(F)(F)F)cn12	/	/	/	3.8	/
CC(=O)Nc1ccc(Sc2ncccc2C(=O)Nc2cc(Cl)cc(Cl)c2)cn1	0.0%	-1.5	7.8	12.3	4.5
SMILES	AT treatment	TRPV1 ag	TRPV1 PAM	TRPML1 ag	TRPML1 inh
Cn1c(=O)c2[nH]c(N3CCCCC3)nc2n(C)c1=O	1.4%	-1.4	8.8	60.1*	-3.6
O=C(/C=C/c1ccc(C(F)(F)F)cc1)OC(C(=O)NC1CC1)c1ccccc1 (centres undefined)	/	/	/	-0.5	/
O=C1c2cccc3c(O)ccc(c23)C(=O)N1c1ccc(Cl)cc1	?	-10.4	3.0	103.7*	-8.2
O=C(NCC(=O)N1CCN(c2ccccc2)CC1)c1ccc(Cl)cc1	-5.7%	2.3	1.4	0.1	-54.5*
CCOC(=O)[C@H]1[C@H]2COc3ccc(C)cc3[C@@H]2N2C(=O)c3ccccc3NC(=O)[C@@]12C	4.2%	89.7*	6.9	-1.0	-13.2
Cc1cc(OC(=O)c2cccs2)ccc1C(C)C	/	5.8	-18.0	-0.4	-15.4
Cc1ccc2nccc(/C=C/c3ccc(N(C)C)cc3)c2c1	/	/	/	22.3	/
CC(C)(C)n1ncc2c(=O)n(Cc3cc(C(F)(F)F)ccc3Cl)cnc21	/	/	/	0.3	29.8
COc1ccc(-c2csc(-n3ncc(C(=O)O)c3C(F)(F)F)n2)cc1	39.8µM*	2.6	-6.7	0.2	28.8
O=S(=O)(c1ccc2nc(N3CCN(c4ccccc4)CC3)ccc2c1)N1CCCCC1	10.1%	-0.8	2.5	0.6	-5.8
O=C(N/N=C/C1CC2C=CC1C2)c1ccccc1O (centres undefined)	31.6µM*	?	-26.7	0.0	12.6
CCN(CC)/[N+]([O-])=N/OCOC(=O)c1ccccc1OC(C)=O	/	/	/	1.6	-6.2
O=c1c(O)c(-c2cccs2)oc2ccc(Cl)cc12	3.2%	?	-12.8	59.5*	-8.5
Cc1cc(C)n(-c2nc(Nc3ccccc3)nc(-n3nc(C)cc3C)n2)n1	5.9%	3.3	-0.2	0.4	15.0
O=C(NCc1nc2ccccc2[nH]1)C1=C[C@H](c2ccccc2)C[C@H](OCCCCO)O1	39.8µM*	-4.6	-35.8	-0.3	26.2
c1ccc(CN2CCN(c3ncnc4c3[nH]c3ccccc34)CC2)cc1	-4.1%	80.2*	-33.9	-1.8	-16.2
Cc1c(C(=O)Nc2ccc3nc(N4CCOCC4)sc3c2)oc2ccccc12	2.6%	0.7	13.6	54.7*	-16.8
Cc1ccc(O)c(C(=O)c2cc(C#N)c(=O)n(-c3nccs3)c2)c1	-1.7%	-0.7	5.4	62.8*	-6.4
CCCCCCCCCCCCOC(=O)N1CCN(/[N+]([O-])=N/Oc2ccc([N+](=O)[O-])cc2[N+](C)=O)CC1	/	/	/	1.0	-8.2
CC(C)(C)n1ncc2c(=O)n(Cc3ccc(F)cc3Cl)cnc21	/	/	/	8.0	-9.2
COc1cc(C)c2ccccc2n1	/	/	/	-0.9	/
CCOc1ccc(NC(=O)COC(=O)c2ccccc2OCc2ccccc2Br)cc1	/	/	/	0.4	/
COc1cc(/C=C2\CC/C(=C\c3ccc(OCCO)c(OC)c3)C2=O)ccc1OCCO	2.0%	?	6.0	106.9*	-28.1
Cc1ccc(/C=C/C(=O)N2CCc3ccccc3C2)cc1	/	80.4*	-3.1	1.4	9.5
O=C(COc1ccccc1C(=O)Nc1ccccc1)NC1CCCCC1	/	/	/	3.5	/
CC(=O)Nc1ccc(NS(=O)(=O)c2c(Cl)cccc2Cl)cc1	39.8µM*	-4.6	14.4	/	/
